These results are taken from PubChem BioAssay.

The source made the active and inactive calls. Unless noted, the rule behind the calls is not given here.

The test system of assay [1] is XIP peptide (Xip251-270) binding. Description: XIP fragment 251-270 binding compounds – biochemical, small-molecule microarray, fluorescence 635/667 nm, 0.1 µg/mL protein, primary screen (AID 1182). As to conditions: fluorescent protein binding, 635 nm, higher = more signal, called active from +8 up or from −8 down.
For a further assay, the system named is XIP peptide (Xip251-270). The experiment in a line: compounds binding XIP fragment 251-270 – biochemical, small-molecule microarray, fluorescence 635/667 nm, 0.5 µg/mL protein, primary screen (AID 1183). As to conditions: fluorescence 635 nm, higher = more signal.
A short description of assay [2]: blood-stage malaria parasite viability loss – strain 3D7, DAPI fluorescence, 100 nL, primary screen (AID 1184).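 Note: parasites grown inside human red blood cells in medium with human serum.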 As to conditions: P. falciparum 3D7 growth, 3 d, higher = more signal.
Assay [3] deals with Homeobox protein Hox-A13 (Mus musculus) (UniProt Q62424). The experiment in a line: disruptors of Hoxa13 oligonucleotide interaction – biochemical, fluorescence polarization, labeled oligonucleotide, primary screen (AID 1185). As to conditions: Hoxa13:DNA binding, 15 min, higher = more signal, called active from +8 up or from −8 down.
A short description of assay [4]: blockers of DNA damage checkpoint Chk1 activation – imaging, HeLa, hydroxyurea, phospho-Chk1 antibody, percent positive cells, primary screen (AID 1186). Particulars: hydroxyurea-induced phospho-Chk1 immunofluorescence imaging, higher = more signal.
Assay [5] is described as follows: blockers of DNA damage checkpoint Chk1 activation – imaging, HeLa, hydroxyurea, phospho-Chk1 nuclear intensity, primary screen (AID 1187). As to conditions: hydroxyurea-induced phospho-Chk1 immunofluorescence imaging, higher = more signal.

Chain of Homeobox protein Hox-A13 (Mus musculus) (Q62424 whole entry, looked up): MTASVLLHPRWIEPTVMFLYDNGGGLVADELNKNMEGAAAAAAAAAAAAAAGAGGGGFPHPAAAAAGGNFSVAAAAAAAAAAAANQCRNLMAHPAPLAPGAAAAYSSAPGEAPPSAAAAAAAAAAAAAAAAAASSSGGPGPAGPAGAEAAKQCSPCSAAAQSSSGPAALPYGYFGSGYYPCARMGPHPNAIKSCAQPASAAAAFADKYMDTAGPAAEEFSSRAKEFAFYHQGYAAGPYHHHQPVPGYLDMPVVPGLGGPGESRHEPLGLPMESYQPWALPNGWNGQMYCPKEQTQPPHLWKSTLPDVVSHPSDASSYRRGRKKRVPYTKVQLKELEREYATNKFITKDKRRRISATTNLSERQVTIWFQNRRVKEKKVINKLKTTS

For the molecule `CCC[C@@H]1C[C@@]1(CCC)[C@@H](NS(=O)(=O)c1cccc2cccnc12)c1ccc(Cl)cc1`, the composite z-score in assay [1] was 0.0535 (inactive); in the assay with XIP peptide (Xip251-270), -0.271. Besides, the z-score in assay [2] is -0.586; in assay [3], -0.392 (inactive); in assay [4] it was 0.555 (inactive); in assay [5], 0.618 (inactive).
Take `O=C(N1CCCCC1)[C@]1(Cc2ccccc2)N=C(c2ccc(OCCCO)cc2)O[C@@H]1c1ccccc1`: the values for the composite z-score (in assay [1]; with XIP peptide (Xip251-270)) were 0.0557 (inactive) and 0.657, respectively. Also, the z-score was -2.79 in assay [2], -4.71 (inactive) in assay [3], -0.6 (inactive) in assay [4] and -0.641 (inactive) in assay [5].
As to `C=C(COC)/C(=C/C[C@H](OC(C)=O)c1ccc(CO)o1)c1cc(C(=O)OC)ccc1OC`, the results for the composite z-score (in assay [1]; in the assay with XIP peptide (Xip251-270)) were 0.443 (inactive) and -0.257, respectively. Besides, the z-score in assay [2] was -2.07; in assay [3] it was -4.87 (inactive); in assay [4], -0.45 (inactive); in assay [5] it was -0.735 (inactive).
In the case of `COC(=O)[C@@]1(Cc2ccc(F)cc2)[C@H]2c3cc(C(=O)N(C)C)n(Cc4ccccc4)c3C[C@H]2CN1C(=O)c1ccccc1`, the composite z-score in assay [1] is 0.578 (inactive); in the assay on XIP peptide (Xip251-270), 0.766. In addition, the z-score was -1.41 in assay [2], -3.11 (inactive) in assay [3], 1.33 (inactive) in assay [4] and 1.2 (inactive) in assay [5].
In the case of `C=CC[C@]1(C(=O)NCCCOC)N=C(c2ccc(OCCCO)cc2)O[C@H]1c1ccccc1CN=[N+]=[N-]`, the composite z-score in assay [1] was 0.967 (inactive); with XIP peptide (Xip251-270), 0.763. Also, the z-score in assay [2] was -2.52; in assay [3], -5.11 (inactive); in assay [4], 0.14 (inactive); in assay [5] it was -0.0062 (inactive).
`CCS[C@H]1[C@@H](C(=O)O)[C@H](c2ccc(C)cc2)N(S(=O)(=O)c2ccc(C)cc2)[C@@H]1CC`: the composite z-score in assay [1] was 0.458 (inactive); with XIP peptide (Xip251-270), 0.327. The z-score in assay [2] is 0.184; in assay [3], -2.35 (inactive); in assay [4] it was -0.72 (inactive); in assay [5] it was -0.307 (inactive).
On to `COC(=O)[C@@]1(CCC(=O)OC(C)(C)C)N=C(c2ccc(OCCCO)cc2)O[C@H]1c1ccccc1N=[N+]=[N-]`, for which the composite z-score was 1.35 (inactive) in assay [1] and 0.664 in the assay on XIP peptide (Xip251-270). Besides, the z-score was -2.33 in assay [2], -2.14 (inactive) in assay [3], 0.114 (inactive) in assay [4] and -0.229 (inactive) in assay [5].
For `COc1cc(COC(C)=O)ccc1OC(C)=O`, the composite z-score in assay [1] was -0.603 (inactive); in the assay with XIP peptide (Xip251-270) it was 0.213. Besides, the z-score in assay [2] is 0.287; in assay [3], 0.579 (inactive); in assay [4], -1.08 (inactive); in assay [5], -1.53 (inactive).
Turning to `C[C@H]1NC(=O)[C@@]23C(=O)N[C@@H](Cc4ccccc4)C2[C@H](C)[C@@]2(C)O[C@H]2C3/C=C/C/C=C\CNC(=O)[C@@H]2CCCN2C1=O` (stereo partly specified), the composite z-score in assay [1] is 0.091 (inactive); in the assay on XIP peptide (Xip251-270), 0.667. For the same molecule, the z-score was 0.91 in assay [2], -3.78 (inactive) in assay [3], 0.237 (inactive) in assay [4] and 0.087 (inactive) in assay [5].
For `O=C1c2ccccc2[C@](Cc2ccccc2I)(C(=O)NCC(F)(F)F)[C@H](c2ccc(CO)cc2)N1Cc1ccccc1Cl`, the composite z-score in assay [1] was 0.149 (inactive); with XIP peptide (Xip251-270) it was 0.776. Also, the z-score in assay [2] was -0.562; in assay [3], -4.2 (inactive); in assay [4], -0.151 (inactive); in assay [5], -0.557 (inactive).
For the molecule `O=C1C2C=CC(C(O)c3cccc4ccccc34)N(Nc3ccccc3F)C2C(=O)N1c1ccccc1` (stereo unspecified), the results for the composite z-score (in assay [1]; in the assay on XIP peptide (Xip251-270)) were 1.09 (inactive) and 0.871, respectively. In addition, the z-score in assay [2] is 0.71; in assay [3] it was -3.52 (inactive); in assay [4] it was 0.228 (inactive); in assay [5], 0.807 (inactive).
As to `C=C(CCCC)C(=O)CC[C@@H](OC(=O)c1ccccc1-c1ccccc1C(=O)O)c1ccc(OCCO)cc1`, the composite z-score in assay [1] is 0.175 (inactive); in the assay on XIP peptide (Xip251-270), 0.602. Also, the z-score in assay [2] is -2.46; in assay [3] it was -5.5 (inactive); in assay [4], 0.431 (inactive); in assay [5] it was 0.362 (inactive).
For the molecule `CC1CC/C=C\[C@H]2OC34C=CCN(C(C)(C)C)C(=O)[C@H]3N(CCO)C(=O)[C@@H]4C2C(=O)O1` (stereo partly specified), the composite z-score in assay [1] is -0.892 (inactive); with XIP peptide (Xip251-270) it was 0.833. Also, the z-score in assay [2] was -0.162; in assay [3], -5.01 (inactive); in assay [4] it was -0.878 (inactive); in assay [5], -0.798 (inactive).
With `C=CCNC(=O)[C@@H]1[C@H]2C(=O)O[C@H](c3ccccc3)[C@H](c3ccccc3)N2[C@H](c2ccc(O)cc2)[C@@]12C(=O)Nc1ccc(C#CCNC(N)=O)cc12`, the composite z-score in assay [1] was 0.33 (inactive); in the assay with XIP peptide (Xip251-270), 0.0915. Further, the z-score in assay [2] was -0.1; in assay [3] it was -3.36 (inactive); in assay [4] it was -0.0873 (inactive); in assay [5], -0.0078 (inactive).
On to `CC(C)C[C@@H]1NC(=O)[C@@H]2C[C@H](C(=O)NCc3ccc(F)cc3)[C@H](c3cccc(OCCO)c3)N2C1=O`, for which the composite z-score was 0.832 (inactive) in assay [1] and 0.421 in the assay with XIP peptide (Xip251-270). The z-score in assay [2] is 0.124; in assay [3], -3.95 (inactive); in assay [4], 0.465 (inactive); in assay [5], 0.554 (inactive).
For `C=CCC(OC(C)=O)[C@@H]1[C@@H](N(Cc2ccc(-c3ccccc3)cc2)C(=O)c2cccc3ccccc23)c2cc(OCCCO)ccc2N1C(=O)c1ccc(-c2ccccc2)cc1` (stereo partly specified), the composite z-score in assay [1] is -0.299 (inactive); in the assay on XIP peptide (Xip251-270), -0.321. For the same molecule, the z-score was -2.81 in assay [2], -1.22 (inactive) in assay [3], -0.627 (inactive) in assay [4] and -0.234 (inactive) in assay [5].
Consider `CN1C(=O)C2C=CC(C(O)c3ccco3)N(Nc3ccccc3)C2C1=O` (stereo unspecified), for which the composite z-score is -0.225 (inactive) in assay [1] and 0.343 in the assay with XIP peptide (Xip251-270). Besides, the z-score in assay [2] was -0.142; in assay [3] it was -3.54 (inactive); in assay [4], -0.221 (inactive); in assay [5], -0.752 (inactive).
`COc1ccc(C#Cc2ccc3c(c2)[C@]2(C(=O)N3)[C@H](c3ccccc3OCCO)N3[C@H](c4ccccc4)[C@H](c4ccccc4)OC(=O)[C@H]3[C@@H]2C(=O)Nc2nc3ccccc3s2)cc1`: the composite z-score in assay [1] is 0.881 (inactive); with XIP peptide (Xip251-270), 0.68. In addition, the z-score was -1.9 in assay [2], 2.72 (inactive) in assay [3], 0.165 (inactive) in assay [4] and 0.265 (inactive) in assay [5].
As for `C=C(C(=O)CC[C@@H](OC(=O)c1cccnc1)c1ccccc1OCCO)C(C)C`, the values for the composite z-score (in assay [1]; in the assay on XIP peptide (Xip251-270)) were 0.79 (inactive) and 0.209, respectively. For the same molecule, the z-score in assay [2] was -2.27; in assay [3], -3.56 (inactive); in assay [4], 0.434 (inactive); in assay [5] it was 0.993 (inactive).
Consider `O=C1C2C=CC(C(O)CCc3ccccc3)N(Nc3ccccc3F)C2C(=O)N1c1ccccc1` (stereo unspecified), for which the composite z-score in assay [1] is 0.605 (inactive); in the assay on XIP peptide (Xip251-270), 0.524. The z-score in assay [2] was -0.0934; in assay [3], -2.76 (inactive); in assay [4] it was 0.652 (inactive); in assay [5], 0.699 (inactive).
Take `CCOC(=O)C[C@H]1[C@H](OC(=O)c2ccc(-c3ccccc3)cc2)[C@@H](NC(=O)Cc2ccc(OC)cc2)c2cc(OCCCO)ccc2N1C(=O)c1ccccc1`: the values for the composite z-score (in assay [1]; in the assay on XIP peptide (Xip251-270)) were -0.243 (inactive) and -0.464, respectively. The z-score in assay [2] was -0.791; in assay [3], -2.14 (inactive); in assay [4], 0.2 (inactive); in assay [5], 0.106 (inactive).
As for `C=CCNC(=O)[C@@H]1[C@H]2C(=O)O[C@H](c3ccccc3)[C@H](c3ccccc3)N2[C@H](c2ccc(OCCO)cc2)[C@@]12C(=O)Nc1ccc(C#CCC(C(=O)OC)C(=O)OC)cc12`, the values for the composite z-score (in assay [1]; with XIP peptide (Xip251-270)) were 1.21 (inactive) and 0.905, respectively. The z-score in assay [2] is -2.22; in assay [3], -1.05 (inactive); in assay [4] it was 0.222 (inactive); in assay [5] it was 0.477 (inactive).
On to `C[N+](C)(C)CCCC[C@@H]1NC(=O)[C@H]2C[C@@H](C(=O)NCCCCCCNC(=O)CS)[C@@H](c3cccc(OCCO)c3)N2C1=O`, for which the composite z-score in assay [1] was 0.173 (inactive); in the assay on XIP peptide (Xip251-270), 0.487. In addition, the z-score in assay [2] is -0.135; in assay [3], -1.87 (inactive); in assay [4] it was 0.964 (inactive); in assay [5], 1.2 (inactive).
Take `C=C(CCCC)/C(=C/C[C@@H](OC(C)=O)c1ccc(OCCO)cc1)c1cnc2ccccc2c1`: the composite z-score in assay [1] is 0.591 (inactive); with XIP peptide (Xip251-270), 0.751. The z-score in assay [2] was -3; in assay [3] it was -3.65 (inactive); in assay [4] it was -0.66 (inactive); in assay [5], -0.0832 (inactive).
In the case of `COc1ccc(CCNC(=O)[C@@]2(Sc3ccc(C)cc3)CC(=O)N(C3Cc4ccccc4C3)[C@@H]2c2ccc(CO)cc2I)cc1`, the composite z-score in assay [1] is -0.0449 (inactive); in the assay with XIP peptide (Xip251-270), 0.81. In addition, the z-score is -0.725 in assay [2], -2.4 (inactive) in assay [3], 0.136 (inactive) in assay [4] and 0.684 (inactive) in assay [5].
Consider `COCCOC(=O)N1C(=O)[C@@]2(c3cc(C#CCCO)ccc31)[C@H](C(N)=O)[C@H]1C(=O)O[C@H](c3ccccc3)[C@H](c3ccccc3)N1[C@@H]2c1ccc(O)cc1`, for which the composite z-score in assay [1] is -0.13 (inactive); in the assay with XIP peptide (Xip251-270), -0.452. Also, the z-score was 2.08 in assay [2], -4.08 (inactive) in assay [3], 0.0513 (inactive) in assay [4] and -0.0312 (inactive) in assay [5].
